This note sets out measurements from the supplement of paper PMC3545927.

Some of the results follow. The hit rate among all sequences tested is not known here.

This experiment concerns the target furin, P09958. Kind of experiment: furin cleavage Z-score vs untreated control; higher = more cleavage, active = 3.5 or more, inactive = 1 or less, 8 variable residues between constant flanks. The method, boiled down:
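Purified furin cleaved 8-mer peptides that were fused to a cDNA oligonucleotide and held on magnetic beads by their N-terminus. Each 0.01 ml reaction used a 1:10 enzyme:substrate ratio in 50 mM HEPES pH 7.5 with CaCl2 and NaCl and ran 7.5, 15 or 30 min. Released DNA was adapter-tagged by PCR and sequenced, and read counts gave abundance. The cleavage Z-score came from log counts against furin-free reactions, lowess-adjusted and scaled by median absolute deviation.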

Chain of furin, P09958 (P09958 whole entry, the tested form may be a part): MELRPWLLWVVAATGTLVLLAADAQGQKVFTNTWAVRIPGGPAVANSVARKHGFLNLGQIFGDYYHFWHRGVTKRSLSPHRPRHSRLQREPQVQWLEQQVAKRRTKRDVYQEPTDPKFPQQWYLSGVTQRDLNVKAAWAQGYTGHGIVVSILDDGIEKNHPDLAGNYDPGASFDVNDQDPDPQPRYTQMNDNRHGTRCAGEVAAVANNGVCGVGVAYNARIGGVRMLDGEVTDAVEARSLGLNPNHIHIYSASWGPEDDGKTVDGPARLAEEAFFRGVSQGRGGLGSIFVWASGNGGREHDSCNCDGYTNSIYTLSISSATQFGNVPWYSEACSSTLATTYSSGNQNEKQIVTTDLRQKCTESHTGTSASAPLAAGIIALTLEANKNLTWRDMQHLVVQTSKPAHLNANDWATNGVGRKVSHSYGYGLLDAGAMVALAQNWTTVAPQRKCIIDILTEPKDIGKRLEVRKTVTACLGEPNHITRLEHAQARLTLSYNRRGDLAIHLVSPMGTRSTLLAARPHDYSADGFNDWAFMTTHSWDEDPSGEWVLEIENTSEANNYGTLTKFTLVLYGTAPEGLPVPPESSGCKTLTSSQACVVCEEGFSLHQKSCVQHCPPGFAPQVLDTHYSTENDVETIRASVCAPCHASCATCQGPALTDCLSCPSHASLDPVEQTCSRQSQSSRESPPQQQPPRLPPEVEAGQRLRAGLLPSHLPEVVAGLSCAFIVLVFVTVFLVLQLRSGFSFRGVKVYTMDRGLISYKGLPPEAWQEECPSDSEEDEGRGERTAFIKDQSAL

B1: HC439 (peptide)
chain: CASTGFTKVCAGNASASA
B1: the “furin cleavage Z-score” value was 0.727 (inactive) (7.5 min), -0.241 (inactive) (15 min) and 0.58 (inactive) (30 min).

B2: HC396 (peptide)
chain: CAPISYANGSAGNASASA
As for B2, the “furin cleavage Z-score” value runs as follows: (7.5 min) 0.358 (inactive); (15 min) -0.237 (inactive); (30 min) 0.768 (inactive).

B3: HC1680 (peptide)
chain: CACEECSQHLAGNASASA
As to B3, the “furin cleavage Z-score” value was -0.324 (inactive) (7.5 min), -2.23 (inactive) (15 min) and -0.379 (inactive) (30 min).

B4: FS-494 (peptide)
chain: CARRNRRRREAGNASASA
On to B4, for which the “furin cleavage Z-score” value is, setting by setting: (7.5 min) 12 (active); (15 min) 13.6 (active); (30 min) 9.7 (active).

B5: FS-456 (peptide)
chain: CALHGRRRREAGNASASA
Take B5: the “furin cleavage Z-score” value runs as follows: (7.5 min) 12.8 (active); (15 min) 11.9 (active); (30 min) 10.7 (active).

B6: FS-355 (peptide)
chain: CALNRRRRREAGNASASA
In the case of B6, the “furin cleavage Z-score” value is 12.7 (active) (7.5 min), 12.9 (active) (15 min) and 8.21 (active) (30 min).

B7: FS-2900 (peptide)
chain: CARDARRLKEAGNASASA
Regarding B7, the “furin cleavage Z-score” value was 0.375 (inactive) (7.5 min), -1.38 (inactive) (15 min) and -0.471 (inactive) (30 min).

B8: HC1203 (peptide)
chain: CAVSAEEYVEAGNASASA
On to B8, for which the “furin cleavage Z-score” value is -1.9 (inactive) (7.5 min), 0.0508 (inactive) (15 min) and 0.782 (inactive) (30 min).

B9: FS-1707 (peptide)
chain: CARFYRSRKKAGNASASA
As for B9, the “furin cleavage Z-score” value is 0.676 (inactive) (7.5 min), 1.31 (15 min) and 0.114 (inactive) (30 min).

B10: FS-921 (peptide)
chain: CAVFARHLREAGNASASA
Turning to B10, the “furin cleavage Z-score” value is 5.03 (active) (7.5 min), 6.28 (active) (15 min) and 4.54 (active) (30 min).

B11: HC1960 (peptide)
chain: CACCTTPCSGAGNASASA
With B11, the “furin cleavage Z-score” value reads like this: (7.5 min) -1.19 (inactive); (15 min) -0.424 (inactive); (30 min) -0.858 (inactive).

B12: HC581 (peptide)
chain: CAWCLWWLQYAGNASASA
For B12, the “furin cleavage Z-score” value (7.5 min) is -0.105 (inactive), the “furin cleavage Z-score” value (15 min) is -0.224 (inactive) and the “furin cleavage Z-score” value (30 min) is -0.828 (inactive).

B13: HC435 (peptide)
chain: CAWFGCTWMNAGNASASA
For B13, the “furin cleavage Z-score” value (7.5 min) is -0.725 (inactive), the “furin cleavage Z-score” value (15 min) was 1.68 and the “furin cleavage Z-score” value (30 min) is 1.37.

B14: HC392 (peptide)
chain: CATDFDQGWGAGNASASA
For the sequence B14, the “furin cleavage Z-score” value (7.5 min) was -0.591 (inactive), the “furin cleavage Z-score” value (15 min) was -2.3 (inactive) and the “furin cleavage Z-score” value (30 min) is -1.94 (inactive).

B15: FS-427 (peptide)
chain: CAGGGRTRREAGNASASA
With B15, the “furin cleavage Z-score” value is 3.88 (active) (7.5 min), 3.57 (active) (15 min) and 2.42 (30 min).

B16: FS-1318 (peptide)
chain: CAEGGRRRREAGNASASA
Consider B16, for which the “furin cleavage Z-score” value is, setting by setting: (7.5 min) 4.58 (active); (15 min) 3.64 (active); (30 min) 2.94.

B17: HC1095 (peptide)
chain: CAMSGEVPSTAGNASASA
Regarding B17, the “furin cleavage Z-score” value runs as follows: (7.5 min) -0.208 (inactive); (15 min) -0.846 (inactive); (30 min) 0.503 (inactive).

B18: NE1 (peptide)
chain: CAGGGGGGGGAGNASASA
For B18, the “furin cleavage Z-score” value runs as follows: (7.5 min) 1.03; (15 min) 0.409 (inactive); (30 min) 1.54.

B19: FS-1468 (peptide)
chain: CAMSGRRLREAGNASASA
B19: the “furin cleavage Z-score” value (7.5 min) came to 3.25, the “furin cleavage Z-score” value (15 min) was 3.96 (active) and the “furin cleavage Z-score” value (30 min) is 3.6 (active).

B20: HC1355 (peptide)
chain: CAPPLEGEPGAGNASASA
For B20, the “furin cleavage Z-score” value is 0.988 (inactive) (7.5 min), 0.95 (inactive) (15 min) and 0.522 (inactive) (30 min).

B21: FS-1198 (peptide)
chain: CAGKSLKKRSAGNASASA
As for B21, the “furin cleavage Z-score” value is, setting by setting: (7.5 min) 10.8 (active); (15 min) 8.86 (active); (30 min) 8.35 (active).

B22: FS-161 (peptide)
chain: CAGKSVKKRSAGNASASA
With B22, the “furin cleavage Z-score” value is 8.72 (active) (7.5 min), 12 (active) (15 min) and 9.51 (active) (30 min).

B23: HC1445 (peptide)
chain: CAPEKGGRKPAGNASASA
On to B23, for which the “furin cleavage Z-score” value runs as follows: (7.5 min) 0.667 (inactive); (15 min) -1.91 (inactive); (30 min) -0.0787 (inactive).

B24: HC1186 (peptide)
chain: CATCRNMWSGAGNASASA
For the sequence B24, the “furin cleavage Z-score” value is, setting by setting: (7.5 min) 1.45; (15 min) 1.34; (30 min) 0.472 (inactive).

B25: HC2144 (peptide)
chain: CAIVVTSTWVAGNASASA
Take B25: the “furin cleavage Z-score” value (7.5 min) was 0.282 (inactive), the “furin cleavage Z-score” value (15 min) was -0.196 (inactive) and the “furin cleavage Z-score” value (30 min) is 0.858 (inactive).

B26: FS-1278 (peptide)
chain: CASGSKKKRKAGNASASA
On to B26, for which the “furin cleavage Z-score” value is, setting by setting: (7.5 min) -1.57 (inactive); (15 min) 0.447 (inactive); (30 min) 0.492 (inactive).

B27: FS-337 (peptide)
chain: CAIFWRKKRKAGNASASA
In the case of B27, the “furin cleavage Z-score” value is, setting by setting: (7.5 min) 4.37 (active); (15 min) 3.52 (active); (30 min) 5.53 (active).

B28: FS-1339 (peptide)
chain: CAHLVRKKRKAGNASASA
With B28, the “furin cleavage Z-score” value is, setting by setting: (7.5 min) 10.2 (active); (15 min) 11.5 (active); (30 min) 10.3 (active).

B29: FS-824 (peptide)
chain: CALLVRKKRKAGNASASA
For the sequence B29, the “furin cleavage Z-score” value runs as follows: (7.5 min) 9.19 (active); (15 min) 10.5 (active); (30 min) 8.06 (active).

B30: HC1267 (peptide)
chain: CAATCTANHDAGNASASA
Regarding B30, the “furin cleavage Z-score” value (7.5 min) was -0.592 (inactive), the “furin cleavage Z-score” value (15 min) was 0.126 (inactive) and the “furin cleavage Z-score” value (30 min) is 0.634 (inactive).

B31: HC1463 (peptide)
chain: CAAVMGSSYGAGNASASA
As for B31, the “furin cleavage Z-score” value runs as follows: (7.5 min) -0.652 (inactive); (15 min) 0.469 (inactive); (30 min) -0.776 (inactive).

B32: HC545 (peptide)
chain: CALVFFCFAWAGNASASA
As for B32, the “furin cleavage Z-score” value reads like this: (7.5 min) -0.625 (inactive); (15 min) -0.493 (inactive); (30 min) -2.31 (inactive).

B33: FS-453 (peptide)
chain: CAKSNRFRRQAGNASASA
On to B33, for which the “furin cleavage Z-score” value reads like this: (7.5 min) 9.35 (active); (15 min) 7.39 (active); (30 min) 5.76 (active).

B34: HC1441 (peptide)
chain: CAKNEVFCVQAGNASASA
Consider B34, for which the “furin cleavage Z-score” value was -0.977 (inactive) (7.5 min), -0.752 (inactive) (15 min) and -0.637 (inactive) (30 min).

B35: HC167 (peptide)
chain: CARNTNRRPQAGNASASA
As for B35, the “furin cleavage Z-score” value runs as follows: (7.5 min) 0.367 (inactive); (15 min) 0.97 (inactive); (30 min) -0.345 (inactive).

B36: FS-1018 (peptide)
chain: CAKNNRGRRQAGNASASA
Take B36: the “furin cleavage Z-score” value by setting is: (7.5 min) 8.48 (active); (15 min) 8.87 (active); (30 min) 9.25 (active).

B37: FS-1443 (peptide)
chain: CAAKRRTRRQAGNASASA
Turning to B37, the “furin cleavage Z-score” value runs as follows: (7.5 min) 9.31 (active); (15 min) 8.38 (active); (30 min) 7.06 (active).

B38: FS-1598 (peptide)
chain: CAKYNRGRRKAGNASASA
In the case of B38, the “furin cleavage Z-score” value runs as follows: (7.5 min) -1.68 (inactive); (15 min) 1.26; (30 min) 2.34.

B39: FS-521 (peptide)
chain: CAAKRRFRRQAGNASASA
On to B39, for which the “furin cleavage Z-score” value (7.5 min) is 11.3 (active), the “furin cleavage Z-score” value (15 min) is 11.5 (active) and the “furin cleavage Z-score” value (30 min) was 9.92 (active).

B40: HC956 (peptide)
chain: CAATVCARAQAGNASASA
Regarding B40, the “furin cleavage Z-score” value is -0.452 (inactive) (7.5 min), 0.685 (inactive) (15 min) and -0.234 (inactive) (30 min).

B41: HC1973 (peptide)
chain: CAERTTPCSGAGNASASA
On to B41, for which the “furin cleavage Z-score” value was -0.657 (inactive) (7.5 min), 0.759 (inactive) (15 min) and 0.0382 (inactive) (30 min).

B42: HC106 (peptide)
chain: CAVVCCFMSYAGNASASA
With B42, the “furin cleavage Z-score” value is, setting by setting: (7.5 min) 0.2 (inactive); (15 min) -0.139 (inactive); (30 min) -1.5 (inactive).

B43: HC7 (peptide)
chain: CAMEEWSQHLAGNASASA
B43: the “furin cleavage Z-score” value (7.5 min) was -0.124 (inactive), the “furin cleavage Z-score” value (15 min) was 0.451 (inactive) and the “furin cleavage Z-score” value (30 min) is 0.398 (inactive).

B44: FS-2121 (peptide)
chain: CAKARRFVEQAGNASASA
With B44, the “furin cleavage Z-score” value was -0.772 (inactive) (7.5 min), 0.447 (inactive) (15 min) and -0.0659 (inactive) (30 min).

B45: FS-1001 (peptide)
chain: CAGMLRQRRPAGNASASA
As for B45, the “furin cleavage Z-score” value by setting is: (7.5 min) -1.01 (inactive); (15 min) -1.53 (inactive); (30 min) -1.03 (inactive).

B46: FS-783 (peptide)
chain: CAGKRRFRRQAGNASASA
On to B46, for which the “furin cleavage Z-score” value is, setting by setting: (7.5 min) 8.34 (active); (15 min) 7.16 (active); (30 min) 6.56 (active).
